# This is part of a sample that, as a whole, favours compounds with a hit. Of some 83,000 tested, about 20% had one in any assay.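 Negative percent growth values reflect cell death: -40 means 40% of the cells present at the start died, and -100 means all died.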 The source made the active and inactive calls.
# Tested on: MOLT-4 leukemia
# Test: NCI-60 one-dose screen, 48 h (100 = growth as untreated, 0 = no growth, -100 = all killed)
# Conditions: 10 µM unless noted
# Description: Growth inhibition of the MOLT-4 human tumor cell line is measured as a screen for anti-cancer activity. Cells are grown in 96 well plates and exposed to the test compound for 48 hours. Compounds are tested at a single concentration, which is 10^-5 M for most compounds. The reported endpoint is percent growth (GI% or GIPRCNT), where numbers from 0 - 100% represent growth inhibition, and numbers from -100% - 0 represent cell death. For example, a value of 40 represents 60% growth inhibition. A value of 0 means no net growth occurred over the course of the experiment. A value of -40 indicates 40% of cells at the beginning of the experiment died by the end of the experiment. A value of -100 means all cells are dead at the end of the experiment.
# NCI-60 Human Tumor Cell Lines Screen was performed using the standard one-dose NCI protocol, which is described in more detail at https://dtp.cancer.gov/discovery_development/nci-60/default.htm.
# Compounds with GIPRCNT values below 10 were considered active. Activity score was based on GIPRCNT using the following formula: […]
# Score is 0 for GIPRCNT values of 100 or above, 50 for GIPRCNT values of 0, and 100 for GIPRCNT values of -100.
row,Compound,growth
1,COc1cccc(Nc2nc(NCCO)c3ccccc3n2)c1,48.1% (inactive)
2,Cc1c(NCC(=O)Nc2nc3ccccc3[nH]2)c(=O)n(-c2ccccc2)n1C,104% (inactive)
3,O=[N+]([O-])c1ccc2nc(N/N=C/c3ccc(O)cc3)sc2c1,24% (inactive)
4,COc1ccc(Cn2c(Br)c3c(c2-c2cc(OC)c(OC)c(OC)c2)CCc2sc(N)nc2-3)cc1,8.47% (active)
5,O=C(O)C[C@H](O)C[C@H](O)/C=C/c1c(C2CC2)nc2ccccc2c1-c1ccc(F)cc1,110% (inactive)
6,O=C1N/C(=C\c2ccccc2)c2ncccc21,80.7% (inactive)
7,Brc1ccc(SCN(CSc2ccc(Br)cc2)Cc2ccccc2)cc1,17% (inactive)
8,Cc1cc(=O)oc2c1ccc1oc(C(=O)c3ccccc3)c(C)c12,76.8% (inactive)
9,O=c1oc2ccccc2cc1-c1csc(N=Nc2c(O)[nH]c3ccc(Cl)cc23)n1,105% (inactive)
10,CC1=CN2C(=NC3=C(CCCC/C3=C\c3ccccc3)C2c2ccccc2)S1 (stereo not given),99.8% (inactive)
11,Cc1cc(NS(=O)(=O)c2ccc(NC(=O)COc3ccc(-c4cc5ccccc5[nH]4)cc3)cc2)no1,-2.31% (active)
12,CC(C)NCC(O)COc1ccc(CCOCC2CC2)cc1 (stereo not given),88.3% (inactive)
13,CSc1ccc(OC(C)=O)cc1C,89.6% (inactive)
14,CCOC(=O)n1cc(C2=C(c3cn(C)c4ccccc34)COC2=O)c2ccccc21,18.3% (inactive)
15,O=C1/C(=C/c2ccc(Oc3ccccc3)cc2)N=C(c2ccccc2)N1CCc1cccs1,62.8% (inactive)
16,Cc1ccc(N=c2nc3sc4c(C)ccc(C)c4n3c(N)c2C#N)cc1,93.6% (inactive)
17,CC(C)OC1=C(Cl)C(=O)c2ccccc2C1=O,39.8% (inactive)
18,COc1cccc(C2C3=C(COC3=O)N(CCO)c3cc4c(cc32)OCO4)c1 (stereo not given),27.1% (inactive)
19,Cc1nc2cc(Nc3nc(N4CCOCC4)nc(N4CCN(C)CC4)n3)ccc2n1Cc1ccccc1,91.8% (inactive)
20,O=C1NC(=O)C(CSc2ccccc2)(c2ccccc2)N1 (stereo not given),97.8% (inactive)

row,Compound,growth
1,Nc1cccc2c(=S)c3ccccc3[nH]c12,104% (inactive)
2,O=C1/C(=C/c2ccc(Cl)cc2)CN(Cc2cn(CCCNc3ccnc4cc(Cl)ccc34)nn2)C/C1=C\c1ccc(Cl)cc1,-16.7% (active)
3,CC(=O)OC[C@H](O)[C@@]1(O)CC[C@H]2[C@@H]3CCC4=CC(=O)CC[C@]4(C)[C@H]3[C@@H](O)C[C@@]21C,89% (inactive)
4,COc1ccc(Nc2[nH]n(C3=Nc4ccccc4Sc4ccccc43)c(=O)c2C#N)cc1,46.5% (inactive)
5,Cc1cccc2c(=O)c3c(sc12)c(NCCCN)nc1ccccc13,-18.3% (active)
6,FC(F)(F)Oc1ccc2c(c1)C[C@H]1C[C@@H](c3ccoc3)N2O1,96.4% (inactive)
7,Oc1cccc(Nc2nc(-c3ccccn3)cs2)c1,85.2% (inactive)
8,Cn1c2c(cc(S(=O)(=O)c3ccccc3)c1=O)CCc1c-2cnn1-c1cccc(Cl)c1,86.2% (inactive)
9,Nc1cc2[nH]c(=O)c3ccccc3c2cc1Br,87.3% (inactive)
10,CC[Si](CC)(CC)OC1[C@@H](O[Si](CC)(CC)CC)[C@@H](CNC(=O)NC)O[C@H]1n1cnc2c(NC(=O)Nc3ccccc3)ncnc21 (stereo not given in full),-10.9% (active)
11,COCCOC1=C(Cl)C(=O)c2ccccc2C1=O,21.7% (inactive)
12,CC1CCCCN1S(=O)(=O)c1ccc(CN=C=S)cc1 (stereo not given),31.1% (inactive)
13,Cc1ccc(S(=O)(=O)N(c2ccc(Cl)cc2)c2ccc(Br)cc2C(=O)O)cc1,98.5% (inactive)
14,COC(=O)C1C2CC3c4[nH]c5cc(OC)ccc5c4CCN3CC2CC(OC2CCCCO2)C1OC (stereo not given),99.2% (inactive)
15,Cc1nc2cc(Nc3nc(Cl)nc(Nc4ccc(F)cc4)n3)ccc2n1Cc1ccccc1,90.6% (inactive)
16,CC(C)N1CCN(c2ccc(OC[C@H]3CO[C@](Cn4cncn4)(c4ccc(Cl)cc4Cl)O3)cc2)CC1,86.2% (inactive)
17,Oc1ccccc1/C=N/Nc1nc2ccccc2s1,41.2% (inactive)
18,COC(=O)c1c2c(c(C)[n+]([O-])c1C)C(=O)C=C(NCc1ccc(F)cc1)C2=O,-35.2% (active)
19,CCCCCCCC/C=C\CCCCCCCCOc1cccc(CC(=O)NCC[N+]2(C)CCCCC2)c1,57% (inactive)
20,O=S(=O)(Nc1ncccn1)c1ccc(Nc2ccc3nnc(-c4ccncc4)n3n2)cc1,109% (inactive)
